{"source": "paper PMC4552634", "about": "“A New Set of Chemical Starting Points with Plasmodium falciparum Transmission-Blocking Potential for Antimalarial Drug Discovery” (PLoS ONE, 2015)", "note": "Out of some 13,000 compounds screened, about 3,200 (25%) showed an effect of 50% or more. This is one part of the list.", "data": [{"test_system": "P. falciparum stage V gametocytes", "parameters": "BacTiter-Glo ATP luminescence viability of purified stage V gametocytes in 384-well plates, per cent inhibition versus DMSO", "details": "48 h, 5 µM; inhibitor", "units": {"% Inhibition": "%"}, "values": [{"smiles": "Cc1cccc2[nH]c(-c3cccc(-c4ccc(NC(=O)Cc5cnc[nH]5)cc4)c3)nc12", "note": "[TCMDC-136951]", "% Inhibition": 17.26}, {"smiles": "C#CCOc1ccc2ccccc2c1CNCCCCCCNCc1c(OCC#C)ccc2ccccc12", "note": "[TCMDC-137838]", "% Inhibition": 115.4}, {"smiles": "Cc1ccccc1C1CCN(C2CCC(NC(=O)c3ccc(-c4ccccn4)s3)CC2)CC1", "note": "(stereo not drawn) [TCMDC-134106]", "% Inhibition": -14.35}, {"smiles": "CCOC(=O)c1c(C)n(-c2ccccc2)c2ccc(OC(=O)COc3ccc(Cl)cc3Cl)cc12", "note": "[TCMDC-124380]", "% Inhibition": -46.8}, {"smiles": "CC(C)NCc1cccc(-c2cccc(-c3nc4ccccc4[nH]3)c2)c1", "note": "[TCMDC-132748]", "% Inhibition": 37.6}, {"smiles": "Cc1cc(C)c(C)c(OCCCON2C(N)=NC(N)=NC2(C)C)c1C", "note": "[TCMDC-131791]", "% Inhibition": -4.975}, {"smiles": "O=C(Nc1ccc2ccccc2c1)N1CCC(NCc2cccc([N+](=O)[O-])c2)CC1", "note": "[TCMDC-141278]", "% Inhibition": 22.21}, {"smiles": "CN1CCN(c2cc3c(cc2Cl)CCN3C(=O)Cc2ccc(Cl)c(NC(=O)Nc3cccc(C#N)c3)c2)CC1", "note": "[TCMDC-139474]", "% Inhibition": 3.911}, {"smiles": "Cc1cccc2[nH]c(-c3cccc(-c4ccc(NC(=O)CCc5cnc[nH]5)cc4)c3)nc12", "note": "[TCMDC-132159]", "% Inhibition": -12.17}, {"smiles": "COc1nc2c(CCN3CCC(NCc4ccc5c(n4)NC(=O)CO5)CC3)c(Cl)cnc2cc1F", "note": "[TCMDC-135766]", "% Inhibition": -7.442}, {"smiles": "NC(N)=NN=Cc1cc([N+](=O)[O-])ccc1Sc1ccccc1CO", "note": "[TCMDC-137883]", "% Inhibition": 34.86}, {"smiles": "CCCOc1cc2c(cc1OCCC)C(C=Cc1ccc(Cl)cc1Cl)=NC(C)C2.Cl", "note": "(centres unmarked) [TCMDC-137448]", "% Inhibition": 86.79}, {"smiles": "Clc1ccc2c(N3CCN(CCN4CCN(c5ccnc6cc(Cl)ccc56)CC4)CC3)ccnc2c1", "note": "[TCMDC-125557]", "% Inhibition": -4.056}, {"smiles": "Cc1nnc2c(NC(=O)NC3CCCC3)cc3cc(-c4ccc(CN5CCCCC5)cc4)ccc3n12", "note": "[TCMDC-136711]", "% Inhibition": 3.866}, {"smiles": "CS(=O)(=O)CCNCc1cccc(-c2cc3nccc(Nc4ccc(Oc5ccccc5)cc4)c3cc2Cl)c1", "note": "[TCMDC-138462]", "% Inhibition": -8.797}, {"smiles": "CN(Cc1ccc(C#N)cc1)C1CCN(c2cc(NC(=O)c3cccc(F)c3)ccn2)CC1", "note": "[TCMDC-134976]", "% Inhibition": -19.78}, {"smiles": "CN(C)Cc1ccc2cc(NC(=O)c3ccc(-c4ccc(Cl)cc4)cc3)ccc2c1", "note": "[TCMDC-134694]", "% Inhibition": 77.36}, {"smiles": "COCCOc1ccc(Nc2nccc(-c3c(-c4cccc(NC(=O)c5c(F)cccc5F)c4)nn4ccccc34)n2)cc1F", "note": "[TCMDC-135995]", "% Inhibition": 27.09}, {"smiles": "Cc1cc(F)ccc1-c1nc(NCCCN2CCCC2=O)nc2c1ccc(=O)n2-c1c(F)cccc1F", "note": "[TCMDC-141433]", "% Inhibition": -74.9}, {"smiles": "O=C(N[C@@H](Cc1ccccc1)C(=O)NCc1cccc(C(F)(F)F)c1)c1ccc(O)c(-c2ccc(Cl)c(Cl)c2)c1", "note": "[TCMDC-140833]", "% Inhibition": 12.7}, {"smiles": "CCOc1ccc(Nc2nc(N)c3ccccc3n2)cc1.Cl", "note": "[TCMDC-123748]", "% Inhibition": 31.55}, {"smiles": "Nc1ccc(-c2ccc(NC(=O)Nc3ccccc3)cc2)cn1", "note": "[TCMDC-133409]", "% Inhibition": 8.914}, {"smiles": "Cc1ccc(CNC(=O)[C@H](CC(C)C)Nc2cc(C)nc(NCC3CCCCC3)n2)cc1", "note": "[TCMDC-134918]", "% Inhibition": -23.99}, {"smiles": "Nc1nc(N)c2c(Cc3ccc(Br)cc3)cccc2n1", "note": "[TCMDC-137800]", "% Inhibition": 14.7}, {"smiles": "Nc1ncc(Cc2ccc3c(ccc4ccccc43)c2)c(N)n1", "note": "[TCMDC-137874]", "% Inhibition": 19.52}, {"smiles": "c1ccc2c(c1)CN(Cc1ccsc1)CC1(CCN(Cc3c[nH]c4cnccc34)CC1)O2", "note": "[TCMDC-133374]", "% Inhibition": -8.367}, {"smiles": "CC1(C)N=C(N)N=C(N)N1OCc1cc(Cl)c(CON2C(N)=NC(N)=NC2(C)C)cc1Cl", "note": "[TCMDC-131624]", "% Inhibition": 88.84}, {"smiles": "O=C(Nc1ccc(F)c(Cl)c1)c1cc([N+](=O)[O-])cc2cn[nH]c12", "note": "[TCMDC-123694]", "% Inhibition": -9.121}, {"smiles": "COc1cc(F)c2ncc(Cl)c([C@@H](O)CN3CCC(NCc4ccc5c(n4)NC(=O)CO5)CC3)c2c1", "note": "[TCMDC-135488]", "% Inhibition": 20.51}, {"smiles": "CCCCCCN1CCC(NCc2ccc(C)cc2)CC1", "note": "[TCMDC-141667]", "% Inhibition": -37.31}, {"smiles": "COc1ccc(C(=O)C2CC2CN2CC=C(c3c[nH]c4cccc(Br)c34)CC2)cc1", "note": "(centres unmarked) [TCMDC-136801]", "% Inhibition": -30.41}, {"smiles": "O=C(Nc1cccc(CN2CCN(Cc3ccc(O)cc3)CC2)c1)c1ccc(Cl)c(Cl)c1", "note": "[TCMDC-134619]", "% Inhibition": -11.77}, {"smiles": "COc1cc(-c2nc(-c3ccccc3)c(-c3ccccc3)[nH]2)ccc1OCCN(C)C", "note": "[TCMDC-137716]", "% Inhibition": -85.41}, {"smiles": "O=C(Nc1cccc(-c2nc3ccccc3s2)c1)c1ccccc1[N+](=O)[O-]", "note": "[TCMDC-125736]", "% Inhibition": -19.42}, {"smiles": "N#Cc1ccc2c(c1)CN(C1CCC(NC(=O)C3=Cc4cc(Cl)ccc4OC3)CC1)CCC2", "note": "(stereo not drawn) [TCMDC-133501]", "% Inhibition": -19.21}, {"smiles": "COc1ccc2nccc([C@@H](O)CN3CCC(NC(=O)c4cc5ccccc5[nH]4)CC3)c2c1", "note": "[TCMDC-140780]", "% Inhibition": -18.21}, {"smiles": "N#Cc1ccc(N2CCN(Cc3ccc(-c4ccc(-c5nc6cc(C(F)(F)F)ccc6[nH]5)s4)cc3)CC2)nc1.O=C(O)C(F)(F)F", "note": "[TCMDC-133110]", "% Inhibition": -11.35}, {"smiles": "O=C1COC2(CN1C1CCN(Cc3ccc(O)c(Cl)c3)C1)c1ccccc1-c1ccccc12", "note": "(stereo not drawn) [TCMDC-136342]", "% Inhibition": -3.473}, {"smiles": "CON=C1CCC(Cn2ccnc2)(c2ccc(Cl)cc2Cl)CC1", "note": "(centres unmarked) [TCMDC-132070]", "% Inhibition": -6.365}, {"smiles": "O=[N+]([O-])c1ccc(C=NO)nc1", "note": "[TCMDC-131967]", "% Inhibition": 114.3}, {"smiles": "N#Cc1cccc(C(=O)Nc2ccc(-c3ccc(CN4CCCC4)cc3)cc2)c1", "note": "[TCMDC-132596]", "% Inhibition": 64.33}, {"smiles": "c1ccc2[nH]c(-c3ccc(-c4ccc(CN5CCCCC5)cc4)s3)nc2c1", "note": "[TCMDC-136768]", "% Inhibition": 35.93}, {"smiles": "CC(C)CCNc1nc(NCCc2ccccc2)c2cc(O)ccc2n1", "note": "[TCMDC-138405]", "% Inhibition": 95.11}, {"smiles": "CC(C)(C)Oc1ccc(NC(=O)c2ccccc2O)cc1", "note": "[TCMDC-137700]", "% Inhibition": 29.92}, {"smiles": "O=C1NC(=O)C(c2cccc(NC(=O)c3ccncc3)c2)=C1c1ccccc1", "note": "[TCMDC-140924]", "% Inhibition": 2.839}, {"smiles": "CC(C)CC(=O)N1CCNC[C@@H]1C(=O)NC1CC1", "note": "[TCMDC-141241]", "% Inhibition": 28.73}, {"smiles": "CCOc1ccc(NC(=O)c2cn3nc(-c4ccc(OCC)cc4)cc3nc2C2CCNCC2)cc1", "note": "[TCMDC-125277]", "% Inhibition": 105.9}, {"smiles": "COc1cc(CNCCCNc2nc3ccsc3c(=O)[nH]2)c2[nH]cc(Cl)c2c1", "note": "[TCMDC-140349]", "% Inhibition": -35.52}, {"smiles": "Cc1ccc(C(=O)Nc2ccc(Nc3ccnc4cc(-c5nccs5)ccc34)cc2O)cc1", "note": "[TCMDC-138298]", "% Inhibition": 75.39}, {"smiles": "COc1cccc(Cc2c(C)nc3nc(N)nc(N)c3c2C)c1", "note": "[TCMDC-137650]", "% Inhibition": 36.32}, {"smiles": "CN(CCc1ccccc1)c1ncc(-c2ccccc2CNCc2ccccc2O)cn1", "note": "[TCMDC-132575]", "% Inhibition": 53.28}, {"smiles": "COc1ccc2nc3cc(Cl)ccc3c(NCCCCCCNc3c4ccc(Cl)cc4nc4ccc(OC)cc34)c2c1", "note": "[TCMDC-137503]", "% Inhibition": 106.2}, {"smiles": "CC(Oc1cc(-n2cnc3ccc(NC(=O)CCN4CCCCC4)cc32)sc1C(N)=O)c1ccccc1Cl", "note": "(centres unmarked) [TCMDC-135370]", "% Inhibition": 69.65}, {"smiles": "C=C[C@H]1CN2CC[C@H]1C[C@H]2[C@H](OS(=O)(=O)O)c1ccnc2ccccc12", "note": "[TCMDC-138341]", "% Inhibition": 14.93}, {"smiles": "CCc1ccccc1N=C1c2c(cccc2[N+](=O)[O-])C(=O)C1C(C)=O", "note": "(centres unmarked) [TCMDC-125760]", "% Inhibition": -10.56}, {"smiles": "O=C1COC2(CN1C1CCN(Cc3ccc(O)cc3Cl)C1)c1ccccc1-c1ccccc12", "note": "(centres unmarked) [TCMDC-136341]", "% Inhibition": 24.28}, {"smiles": "O=C(C=Cc1ccc(Cl)c(Cl)c1)NCCCCCN1CCC(CCNS(=O)(=O)c2ccc(Br)cc2)CC1", "note": "[TCMDC-139586]", "% Inhibition": 95.36}, {"smiles": "O=C(Nc1ccc(F)c(C(F)(F)F)c1)N[C@H]1CCN(CCCCCNC(=O)C2CC2c2ccc(Cl)c(Cl)c2)C1", "note": "(stereo partly drawn) [TCMDC-136270]", "% Inhibition": 88.79}, {"smiles": "CCn1ncc(Cl)c1CN(C)S(=O)(=O)c1ccc(Br)cc1", "note": "[TCMDC-124902]", "% Inhibition": 30.97}, {"smiles": "O=C(Nc1ccc(-c2ccc(-c3nc4ccccc4[nH]3)s2)cc1)Nc1ccc(Cl)c(Cl)c1", "note": "[TCMDC-133283]", "% Inhibition": 1.039}, {"smiles": "CC(C)N1CCC(N(Cc2ccc(-c3ccc(C(F)(F)F)cc3)cc2)C(=O)Cn2c(CCc3cccc(F)c3F)nc(=O)c3cccnc32)CC1", "note": "[TCMDC-136049]", "% Inhibition": 118.8}, {"smiles": "C#CCN(Cc1cc2c(=O)[nH]c(N)nc2cc1C)c1ccc(C(=O)N[C@@H](CCC(=O)O)C(=O)O)cc1", "note": "[TCMDC-132041]", "% Inhibition": 1.845}, {"smiles": "COc1ccc2ncc(Cl)c(CCN3CCC(NCc4ccc5c(n4)NC(=O)CO5)CC3)c2c1", "note": "[TCMDC-141808]", "% Inhibition": -9.673}, {"smiles": "Cc1nnc2c(NC(=O)/C=C/c3ccc(OC(F)(F)F)cc3)cc3cc(Cl)ccc3n12", "note": "[TCMDC-135918]", "% Inhibition": -12.77}, {"smiles": "CCc1c(CCNCCCCCCNCCc2ccccc2)ccc(OC)c1OC", "note": "[TCMDC-132063]", "% Inhibition": 92.32}, {"smiles": "NC(N)=NN=Cc1ccccc1OCc1ccccc1Cl", "note": "[TCMDC-124250]", "% Inhibition": 59.45}, {"smiles": "CCn1cc(C(=O)O)c(=O)c2cc(F)c(N3CCN(S(=O)(=O)c4ccc(N)cc4)CC3)cc21", "note": "[TCMDC-125809]", "% Inhibition": 2.438}, {"smiles": "O=C(NCCCN1CCN(c2cccc(Cl)c2)CC1)c1ccc(-c2nc3cc(Cl)c(Cl)cc3[nH]2)c(F)c1", "note": "[TCMDC-140084]", "% Inhibition": -21.33}, {"smiles": "CC[C@H]1CN2CC[C@H]1C[C@H]2[C@H](O)c1cc(-c2ccc(C)cc2)nc2ccc(OC)cc12", "note": "[TCMDC-141192]", "% Inhibition": 31.69}, {"smiles": "CCCc1ccc(NC(=O)c2ccc(CN3CCCN(CC4CCCCC4)CC3)cc2)cc1", "note": "[TCMDC-136420]", "% Inhibition": -21.41}, {"smiles": "O=C(NCCCc1ccccc1)c1ccc(O)c(-c2cc(Cl)cc(Cl)c2)c1", "note": "[TCMDC-140159]", "% Inhibition": -73.77}, {"smiles": "O=S(=O)(NC1CCC(CN2CCC(c3c[nH]c4ccccc34)CC2)CC1)c1ccc(Cl)c(Cl)c1", "note": "(stereo not drawn) [TCMDC-140164]", "% Inhibition": 18.4}, {"smiles": "O=c1cc(NCCCNCc2ccc(Cl)c(Cl)c2)[nH]c2cc(Cl)ccc12", "note": "[TCMDC-139401]", "% Inhibition": 50.55}, {"smiles": "Cc1cc(N[C@@H](Cc2ccccc2)C(=O)NC2CCCC2)nc(NCc2ccccc2C)n1", "note": "[TCMDC-134902]", "% Inhibition": -12.74}]}]}
